# Laboratory results from PubChem BioAssay AID1456 (Vanderbilt High Throughput Screening Facility, 2008).
# Hit rate of the full screen: of about 190,000 compounds, about 4,100 (2.2%) were called active. For the sample, actives were picked, then their nearest neighbours and some compounds at random. Unmarked numbers belong to inactive results.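 The calls were made as follows: active = thallium flux slope and its plate-corrected score both differing from the plate sample mean at a set confidence after two filtering rounds, in either direction; inactive = the rest.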
# Biological target: Solute carrier family 12 member 5 (Homo sapiens) (UniProt Q9H2X9)
# Assay: KCC2 cotransporter modulators, thallium flux, primary screen, cell-based, HEK293 KCC2, FluoZin-2 fluorescence, MLSMR (AID 1456);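 also: slope of fluorescence scaled to starting intensity during 10 to 20 s after thallium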
# Settings: KCC2 cells, thallium flux FluoZin-2 fluorescence; at 10 µM
# Sequence of Solute carrier family 12 member 5 (Homo sapiens) (Q9H2X9 whole entry, looked up): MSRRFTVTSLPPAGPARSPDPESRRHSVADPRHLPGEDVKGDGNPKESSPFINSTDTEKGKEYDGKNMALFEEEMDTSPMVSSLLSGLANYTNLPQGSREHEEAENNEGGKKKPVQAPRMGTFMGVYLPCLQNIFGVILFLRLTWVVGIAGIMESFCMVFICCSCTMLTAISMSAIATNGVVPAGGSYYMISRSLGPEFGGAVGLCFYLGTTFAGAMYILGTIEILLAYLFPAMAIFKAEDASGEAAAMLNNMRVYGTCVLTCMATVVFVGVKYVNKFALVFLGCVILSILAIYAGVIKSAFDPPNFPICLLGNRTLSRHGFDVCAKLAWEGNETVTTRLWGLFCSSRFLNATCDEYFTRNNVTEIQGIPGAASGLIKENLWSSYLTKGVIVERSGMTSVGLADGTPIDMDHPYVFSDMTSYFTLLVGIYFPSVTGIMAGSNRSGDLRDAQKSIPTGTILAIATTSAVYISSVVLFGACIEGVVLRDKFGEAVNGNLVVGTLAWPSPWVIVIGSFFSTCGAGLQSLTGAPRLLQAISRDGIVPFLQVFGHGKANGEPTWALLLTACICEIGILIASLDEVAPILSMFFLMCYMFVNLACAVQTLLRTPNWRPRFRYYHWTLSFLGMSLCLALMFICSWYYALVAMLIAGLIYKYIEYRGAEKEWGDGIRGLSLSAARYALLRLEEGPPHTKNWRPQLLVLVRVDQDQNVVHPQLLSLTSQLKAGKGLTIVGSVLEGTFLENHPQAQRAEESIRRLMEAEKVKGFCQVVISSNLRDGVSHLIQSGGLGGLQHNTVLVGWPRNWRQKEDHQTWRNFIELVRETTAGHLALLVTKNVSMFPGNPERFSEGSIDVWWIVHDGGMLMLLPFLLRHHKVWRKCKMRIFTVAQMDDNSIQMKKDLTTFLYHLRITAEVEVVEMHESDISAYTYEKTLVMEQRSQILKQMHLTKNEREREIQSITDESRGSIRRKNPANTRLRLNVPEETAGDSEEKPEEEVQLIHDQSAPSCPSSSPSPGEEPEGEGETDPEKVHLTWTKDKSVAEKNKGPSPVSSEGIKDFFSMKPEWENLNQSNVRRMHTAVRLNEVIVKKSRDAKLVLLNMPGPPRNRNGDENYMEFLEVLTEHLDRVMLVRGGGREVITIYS
row,SMILES,B-score of Tl+ flux slope (higher = more flux/activation; lower = inhibition)
1,S=c1[nH]nc2c3c4c(sc3ncn12)CCCC4,6.7 (active)
2,CCN(CC)CCCSc1nc2ccccc2s1,-0.568
3,CCCc1cc(-c2n[nH]c(=S)n2Cc2ccccc2)cs1,4.54 (active)
4,CCO[C@H]1OC(C(=O)NCc2ccccc2)=C[C@@H](c2coc3ccccc3c2=O)[C@@H]1CCCO,-2.75 (active)
5,O=C(CCc1n[nH]c(=O)[nH]c1=O)N/N=C/c1ccc(Br)o1,0.0262
6,COc1cc(/C=C2/C(=O)NN(c3ccc(F)cc3)C2=O)cc([N+](=O)[O-])c1O,-2.31
7,COc1ccccc1-n1cnc2cc(C(=O)NCC3CCCO3)ccc21 (stereo not drawn),0.84
8,CCOc1ccc(NC(=O)C2CCCN(C(=O)Nc3ccccc3)C2)cc1 (stereo not drawn),-0.0798
9,O=C(CSc1ccc(-c2ccco2)nn1)NCc1ccc2c(c1)OCO2,-0.85
10,O=C(NC(CC(=O)N1CCN(c2ccccc2)CC1)c1ccccc1)c1ccccc1Cl (stereo not drawn),-2.77 (active)
11,O=C(CSc1nnc(-c2cccs2)n1-c1ccccc1)N1CCN(C(=O)c2ccco2)CC1,0.0437
12,N#Cc1ccccc1Sc1ccccc1C(=O)OCC(=O)NC1CCCCC1,-0.81
13,COc1ccc(C(=O)N/N=C2\CCS(=O)(=O)c3ccc(F)cc32)cc1OC,0.15
14,Cc1noc(C)c1C(=O)OCC(=O)N1CCN(S(=O)(=O)c2ccc3ccccc3c2)CC1,-0.121
15,Cc1ccc(N=Cc2c(O)cc(C)oc2=O)c(C)c1,1.91
16,CCN(CC(=O)Nc1ccc(S(=O)(=O)N2CCCC2)cc1)CC(=O)Nc1cccc(OC)c1,-0.0112
17,COc1ccc(C(=O)NNC(=S)NC(=O)c2ccccc2[N+](=O)[O-])cc1,1.61
18,CC(C)Oc1ccc(CCC(=O)NNC(=S)NCc2ccccc2)cc1,-1.38
19,Cc1cc(C)cc(NS(=O)(=O)c2ccc(F)cc2)c1,-0.00878
20,C=CCn1c(-c2ccc3[nH]c(C)c(C)c3c2)n[nH]c1=S,-0.00959
21,CC(=O)NC(CC(=O)Nc1nccs1)c1ccccc1 (stereo not drawn),0.0448

row,SMILES,B-score of Tl+ flux slope (higher = more flux/activation; lower = inhibition)
1,O=C(Nc1ccccc1)Nc1ccc(C(F)(F)F)cn1,0.765
2,Fc1ccc(COc2cccc(-c3n[nH]c(=S)o3)c2)cc1,69.9 (active)
3,CCNC(=S)N1CCN(CCN=CC2=C(O)CC(C)(C)CC2=O)CC1,-0.763
4,C=CCNC(=O)COC(=O)CNC(=O)c1cc(Cl)cc([N+](=O)[O-])c1,0.057
5,O=c1c2ccccc2cnn1Cc1n[nH]c(=S)n1-c1ccccc1F,0.755
6,NCC(=O)c1cccc2ccc[n+]([O-])c12,1.34
7,CCOC(=O)c1c(NC(=S)Nc2ccccc2C)sc2c1CCC2,-0.787
8,O=C1COc2ccc(C(=O)COC(=O)c3cccnc3Cl)cc2N1,-0.384
9,O=C(NCc1cccnc1)c1nc(-c2cccs2)no1,0.407
10,CCn1c(SCc2ccccc2)nc2c(c1=O)SCC2,-2.99 (active)
11,Cc1nn(-c2ccccc2)c(=O)c2noc(C)c12,-0.0422
12,O=C(O)c1cccnc1Sc1ncnc2sc3c(c12)CCC3,2.47
13,CN(C)c1ccc(/C=C2\NC(=S)N(Cc3ccccc3)C2=O)cc1,2.56
14,COc1ccccc1NC(=S)NC(=O)C(C)C,1.52
15,COc1ccc(Oc2c(Cl)cnn(-c3ccccc3)c2=O)cc1,-3.99 (active)
16,COc1cccc(Nc2nnc(SCC(=O)N3CC(=O)Nc4ccccc43)s2)c1,-0.459
17,COc1ccc(NCc2nnc(SCc3ccccc3)n2-c2ccc(OC)cc2)cc1,-2.95
18,CCOC(=O)c1c(C)oc(C)c(C(=O)OCC)c1=O,-0.18
19,O=C(NC(=S)N1CCc2ccccc21)c1ccco1,23.3 (active)
20,O=C(NCc1ccc(F)cc1)C1CCC(CNc2c(N3CCOCC3)c(=O)c2=O)CC1 (stereo not drawn),1.21
21,O=C(Nc1ccc(-c2nnc(-c3ccccc3)o2)cc1)c1ccc(Br)o1,1.83

row,SMILES,B-score of Tl+ flux slope (higher = more flux/activation; lower = inhibition)
1,Cc1nnc(SCC(=O)N2CCc3ccccc32)n1-c1ccccc1,0.58
2,c1ccc2[nH]c(-c3nc4ccccc4[nH]3)nc2c1,0.179
3,COc1cccc(CNC(=O)Cc2csc(Nc3nc(=S)[nH]c4ccccc34)n2)c1,16.7 (active)
4,Cc1occc1C(=O)NNC(=S)NCC(C)C,-0.168
5,NC(=O)NC(=O)CSc1nc2cc([N+](=O)[O-])ccc2n1-c1cccc(C(F)(F)F)c1,6.95 (active)
6,S=c1[nH]nc(-c2ccco2)n1/N=C/c1ccccc1,4.67
7,COc1ccccc1N1CCN(C(=O)CSc2ncnc3c2cnn3-c2ccc(C)c(C)c2)CC1,5.99 (active)
8,COC(=O)C1=C(C(=O)OC)C(c2cc([N+](=O)[O-])ccc2O)c2sc(=O)[nH]c2S1 (stereo not drawn),-0.169
9,O=C(NCc1cccnc1)Nc1ccccc1F,0.189
10,O=C(Nc1nnc(-c2ccccc2)o1)c1cc(-c2cccs2)nc2ccccc12,99.4 (active)
11,CCOC(=O)c1cn[nH]c1NC(=S)Nc1ccccc1,0.559
12,Cc1ccc(-n2c(O)c(C=Nc3ccc(S(=O)(=O)Nc4ncccn4)cc3)c3ccccc3c2=O)cc1C,-0.0402
13,CN(C)CCn1c(=S)[nH]c2ccc(Cl)cc2c1=O,4.34 (active)
14,COC(=O)c1nc2ccccc2s1,-0.0154
15,COC(=O)C1=C(N)Oc2cc(C)[nH]c(=O)c2C1c1ccc(Cl)cc1 (stereo not drawn),-2.12
16,CCOC(=O)c1cc2cc(-c3c(C(=O)OCC)oc4cc(O)cc(O)c4c3=O)ccc2o1,-1.36
17,OC(c1ccccc1)C(CN1CCOCC1)c1ccccc1 (stereo not drawn),0.0146
18,CCCc1nc2c(C)cc(-c3nc4ccccc4n3C)cc2n1Cc1ccc(-c2ccccc2C(=O)O)cc1,-4.55 (active)
19,CN(Cc1cccc2ncccc12)C(=O)CC1C(=O)NCCN1Cc1ccc(F)cc1 (stereo not drawn),-0.00882
20,CC(/C=C/c1ccco1)=N/NC(=O)C1COc2ccccc2O1 (stereo not drawn),0.221
21,C/C(=N\NC(=S)NC1CCCCC1)c1ccc(C)o1,13.6 (active)
